Drawing on PubChem BioAssay (NCATS), this text covers Potency for 46 compounds.

Assay [1] is described as follows: qHTS of pediatric cancer cell lines to identify multiple opportunities for drug repurposing: Primary screen for Rh30 cells (AID 1347107). Note: nearly all actives have a fitted effect of over 75% in size. Note: potency is the fitted concentration of half-maximal effect. The method in brief: (§1)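 Viability after 48 h compound treatment at 37C, 500-1,000 cells/well, read as ATP luminescence with CellTiter-Glo. Primary screens used 11-point (MIPE, 0.78 nM-46 µM) or 8-point (NPC, 0.59 nM-46 µM) final concentrations; follow-up screens used 11-point dilutions.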

Assay [2] is described as follows: qHTS of pediatric cancer cell lines to identify multiple opportunities for drug repurposing: Primary screen for Rh41 cells (AID 1347108). Note: nearly all actives have a fitted effect of over 70% in size. Note: potency is the fitted concentration of half-maximal effect. In outline: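 Quantitative HTS format: each compound titrated (MIPE 11 points from 0.78 nM, NPC 8 points from 0.59 nM) onto cells plated 5 hours earlier. After 48 h at 37 degrees C, CellTiter-Glo luminescence was recorded.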
A short description of assay [3]: qHTS of pediatric cancer cell lines to identify multiple opportunities for drug repurposing: Confirmatory screen for NB1643 cells (AID 1347109). Note: potency is the fitted concentration of half-maximal effect; nearly all actives have a fitted effect of over 45% in size. In outline:
as §1

Assay [4] in a line: qHTS of pediatric cancer cell lines to identify multiple opportunities for drug repurposing: Confirmatory screen for A673 cells (AID 1347110).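 Note: potency is the fitted concentration of half-maximal effect; cells exposed to compound for 48 h before the viability read; nearly all actives have a fitted effect of over 65% in size.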 In outline: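 Forty-eight-hour viability assay. Follow-up compounds ran at 11-point dilutions; positive control bortezomib at 2.3 uM final, neutral control DMSO.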
Assay [5] is described as follows: qHTS of pediatric cancer cell lines to identify multiple opportunities for drug repurposing: Confirmatory screen for LAN-5 cells (AID 1347113). Note: potency is the fitted concentration of half-maximal effect; nearly all actives have a fitted effect of over 65% in size. The method in brief:
as §1

The nature of assay [6]: qHTS of pediatric cancer cell lines to identify multiple opportunities for drug repurposing: Confirmatory screen for BT-37 cells (AID 1347117).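 Note: potency is the fitted concentration of half-maximal effect; viability measured after 48 h of compound exposure; nearly all actives have a fitted effect of over 55% in size.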 The method in brief: as §1
The nature of assay [7]: qHTS of pediatric cancer cell lines to identify multiple opportunities for drug repurposing: Confirmatory screen for TC32 cells (AID 1347118).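 Note: potency is the fitted concentration of half-maximal effect; cells exposed to compound for 48 h before the read; nearly all actives have a fitted effect of over 65% in size.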 In outline:
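Luminescent CellTiter-Glo read-out of metabolically active TC32 cells after 48 h compound exposure. Primary: MIPE 11-point, 0.78 nM–46 µM; NPC 8-point, 0.59 nM–46 µM. Confirmatory: 11-point dilutions.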

The nature of assay [8]: qHTS of pediatric cancer cell lines to identify multiple opportunities for drug repurposing: Confirmatory screen for MG 63 (6-TG R) cells (AID 1347119). Note: potency is the fitted concentration of half-maximal effect; nearly all actives have a fitted effect of over 55% in size. In outline: as §1
The nature of assay [9]: qHTS of pediatric cancer cell lines to identify multiple opportunities for drug repurposing: Confirmatory screen for control Hh wild type fibroblast cells (AID 1347121). Note: nearly all actives have a fitted effect of over 70% in size. In outline: as §1
Assay [10] can be described thus: qHTS of pediatric cancer cell lines to identify multiple opportunities for drug repurposing: Confirmatory screen for Rh30 cells (AID 1347126). Note: nearly all actives have a fitted effect of over 55% in size. In outline:
as §1

The nature of assay [11]: qHTS of pediatric cancer cell lines to identify multiple opportunities for drug repurposing: Confirmatory screen for Saos-2 cells (AID 1347127). Note: potency is the fitted concentration of half-maximal effect; nearly all actives have a fitted effect of over 60% in size. The method in brief: as §1
Assay [12] in a line: qHTS of pediatric cancer cell lines to identify multiple opportunities for drug repurposing: Confirmatory screen for OHS-50 cells (AID 1347128).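 Note: potency is the fitted concentration of half-maximal effect; compound exposure lasted 48 h at 37 degrees C; nearly all actives have a fitted effect of over 55% in size.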 In outline: as §1

Molecules are shown by their SMILES. Inconclusive results are not listed. Activity calls are given as the source filed them. Calls come from the whole dose curve; as a rule, active = well fitted curve in the direction sought with a large enough effect; inconclusive = small, poorly fitted or top-dose-only effect, or another doubt; inactive = no such curve, though single readings can be large; an effect the other way counts as inactive or inconclusive.

Consider `CCOCCOC(C)=O`, for which the Potency entry in assay [1] and in assay [2] was “inactive” in each case.

On to `CCCCC(CC)COC(=O)c1ccccc1C(=O)OCC(CC)CCCC` (configuration not stated), for which the Potency result in assay [1] and in assay [2] was “inactive” each time.

As to `CC(=O)OCC1=C(C(=O)O)N2C(=O)[C@@H](N)[C@@H]2SC1`, the Potency result in [1] and in [2] was “inactive” in each case.

For `CN(C)[C@@H]1C(=O)C(C(N)=O)=C(O)[C@@]2(O)C(=O)C3=C(O)c4c(O)cccc4[C@@](C)(O)[C@H]3[C@H](O)[C@@H]12`, the Potency entry in [1] and in assay [2] was “inactive” each time.

As to `Oc1ccc2c3c1O[C@H]1[C@@H](O)C=C[C@H]4[C@@H](C2)NCC[C@@]341`, the Potency entry in assay [1] and in assay [2] was “inactive” throughout.

On to `CCC(=O)O[C@@H]1C=C2CCC3C(CCC4(C)C3CC[C@@H]4OC(=O)CC)C2CC1` (some centres not stated), for which the Potency result in [1] and in [2] was “inactive” in each case.

For `c1ccc2c(CN3CCNCC3)cccc2c1`, the Potency entry in assay [1] and in [2] was “inactive” each time.

Turning to `Cc1nc(-c2ccc(-c3ccc(C(=O)N4CCc5cc6c(cc54)C4(CCN(C)CC4)CO6)cc3)c(C)c2)no1`, the Potency entry in assay [1] and in assay [2] was “inactive” in each case.

`CC(=O)Nc1ccc(OC[C@](C)(O)C(=O)Nc2ccc([N+](=O)[O-])c(C(F)(F)F)c2)cc1`: the Potency entry in [1] and in assay [2] was “inactive” throughout.

Turning to `CCCC[N+]1(C)[C@H]2CC(OC(=O)[C@H](CO)c3ccccc3)C[C@H]1[C@H]1O[C@H]12` (some centres not stated), the Potency result in [1] and in assay [2] was “inactive” throughout.

With `CN[C@@H](C)[C@H](O)c1ccccc1`, the Potency entry in assay [1] and in assay [2] was “inactive” throughout.

As to `Cc1cc(O)ccc1Cl`, the Potency result in assay [1] and in assay [2] was “inactive” in each case.

Turning to `COc1ccc(N(C(=O)Oc2c(C)cccc2C)c2ccnc(Nc3ccc(N4CCN(C)CC4)cc3)n2)c(OC)c1`, the Potency entry in [1] and in assay [2] was “inactive” each time.

As for `OCCCBr`, the Potency result in assay [1] and in assay [2] was “inactive” in each case.

For `Oc1ccc2c3c1O[C@H]1c4[nH]c5c(c4C[C@@]4(O)[C@@H](C2)N(CC2CC2)CC[C@]314)C[C@@]1(O)[C@H]2Cc3ccc(O)c4c3[C@@]1(CCN2CC1CC1)[C@H]5O4`, the Potency entry in assay [1] and in assay [2] was “inactive” each time.

Take `COC(C)(C)CCCC(C)C/C=C/C(C)=C/C(=O)OC(C)C` (configuration not stated): the Potency entry in assay [1] and in assay [2] was “inactive” each time.

On to `Cc1ccc(Cl)c(O)c1`, for which the Potency entry in [1] and in assay [2] was “inactive” in each case.

As to `CN1[C@H]2CC(O)C[C@H]1[C@H]1O[C@H]12` (some centres not stated), the Potency in assay [1] and in [2] was 23500 nM (active) throughout.

`O=C(Oc1ccc([N+](=O)[O-])cc1)N1CCN(Cc2cccc(Oc3ccccc3)c2)CC1`: the Potency result in assay [1] and in assay [2] was “inactive” throughout.

For the compound `c1cc2ccc3cccc4ccc(c1)c2c34`, the Potency entry in [1] and in [2] was “inactive” throughout.

Consider `CC1=C(C(=O)O)N2C(=O)[C@@H](N)[C@H]2SC1`, for which the Potency entry in assay [1] and in assay [2] was “inactive” throughout.

On to `CC(Cc1ccc(O)cc1)NCC(O)c1cc(O)cc(O)c1` (configuration not stated), for which the Potency entry in assay [1] and in assay [2] was “inactive” in each case.

As for `CC(C)N(CCNC(=O)CN1CCCC1=O)C(C)C`, the Potency result in assay [1] and in assay [2] was “inactive” throughout.

In the case of `CC[N+]1(CCOC(=O)C(O)(c2ccccc2)c2ccccc2)CCCCC1`, the Potency result in assay [1] and in [2] was “inactive” in each case.

Consider `COC(=O)c1cncn1C(C)c1ccccc1` (configuration not stated), for which the Potency result in [1] and in assay [2] was “inactive” each time.

As to `CC(C)(C)[C@]1(O)C[C@@H]2OC(=O)C[C@@]23C(=O)O[C@@H]2OC(=O)[C@H](O)C213` (some centres not stated), the Potency entry in [1] and in assay [2] was “inactive” throughout.

On to `C[C@H]([C@H](O)CCC(C)(C)O)[C@H]1CC[C@@]2(O)C3=CC(=O)[C@@H]4C[C@@H](O)[C@@H](O)C[C@]4(C)[C@@H]3CC[C@]12C`, for which the Potency result in assay [1] and in assay [2] was “inactive” each time.

For `Nc1ccc(Cl)cc1N`, the Potency entry in assay [1] and in assay [2] was “inactive” throughout.

As for `CCCCCCCCc1ccc(O)cc1`, the Potency entry in assay [1] and in assay [2] was “inactive” each time.

Take `CCN1C[C@]2(OC(=O)c3ccccc3NC(C)=O)CC[C@H](OC)[C@@]34[C@H]5CC6[C@@H](OC)C[C@](O)(C(C[C@@H]23)[C@@H]14)[C@@]5(O)[C@@H]6OC`: the Potency entry in [1] and in [2] was “inactive” in each case.

In the case of `CCC1(CCC(C)C)C(=O)NC(=O)NC1=O`, the Potency entry in assay [1] and in assay [2] was “inactive” in each case.

Take `O=C(Nc1ccccc1-c1ccc(Cl)cc1)c1cccnc1Cl`: the Potency entry in [1] and in assay [2] was “inactive” throughout.

As to `CC1(N2CCC(n3c([C@@H]4CCCNC4)nc4ccccc43)CC2)CCCCCCC1`, the Potency entry in assay [1] and in [2] was “inactive” in each case.

As to `Nc1ccc([N+](=O)[O-])cc1`, the Potency result in [1] and in [2] was “inactive” in each case.

`Clc1ccccc1C(c1ccccc1)(c1ccccc1)n1cccn1`: the Potency entry in assay [1] and in assay [2] was “inactive” throughout.

As for `COc1ccc2c(c1)[C@]13CCCCC1C(C2)N(C)CC3` (some centres not stated), the Potency result in assay [1] and in assay [2] was “inactive” in each case.

For `O=[N+]([O-])c1cc([N+](=O)[O-])c2ccccc2c1`, the Potency result in assay [1] and in assay [2] was “inactive” throughout.

As for `Nc1ccc(Sc2ccc(N)cc2)cc1`, the Potency entry in assay [1] and in assay [2] was “inactive” throughout.

As to `C#CC1(O)CCC2C3CCC4=CC(=O)CCC4(C)C3CCC21C` (configuration not stated), the Potency entry in assay [1] and in assay [2] was “inactive” throughout.

Turning to `COc1cc2cc(c1Cl)N(C)C(=O)C[C@H](OC(=O)C(C)C)[C@]1(C)O[C@H]1[C@H](C)[C@@H]1C[C@@](O)(NC(=O)O1)[C@H](OC)C=CC=C(C)C2`, the Potency result in assay [1], in assay [2], in [9] and in [10] was “inactive” throughout. In addition, the Potency in assay [3] was 65700 nM (active); in [4], 1 nM (active); in assay [5], 1170 nM (active); in assay [6], 1 nM (active); in assay [7], 0.4 nM (active); in assay [8] it was 1 nM (active). Further, the Potency in assay [11] was 26100 nM (active); in assay [12], 11.7 nM (active).

Consider `COc1cccc2c1[C@]13CCN(CC4CC4)[C@H](C2)[C@]1(OC)CCC(=O)C3`, for which the Potency entry in assay [1] and in assay [2] was “inactive” each time.

On to `NC1=NC(=O)N2CC12` (configuration not stated), for which the Potency result in assay [1] and in [2] was “inactive” throughout.

`C=CC(=O)NCNC(=O)C=C`: the Potency entry in assay [1] and in assay [2] was “inactive” throughout.

`O=[N+]([O-])c1ncc[nH]1`: the Potency entry in assay [1] and in assay [2] was “inactive” in each case.

Turning to `C1=C2CCCN[C@H]2[C@@H]2C[C@H]1[C@@H]1CCCCN1C2`, the Potency entry in assay [1] and in assay [2] was “inactive” in each case.

In the case of `CC(C)[C@H]1C(=O)N[C@H](CO)Cc2c[nH]c3cccc(c23)N1C`, the Potency result in assay [1] and in [2] was “inactive” throughout.
